Assay [1] has as its system Zika virus NS2B-NS3 protease. The experiment in a line: Primary screen GU AMC qHTS for Zika virus inhibitors (AID 1347154). Also: nearly all actives have a fitted effect of over 70% in size. Also: potency is read from the fitted curve at half-maximal effect.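 As to activity change, negative = inhibition: 0% = no-inhibitor control and -100% = no-enzyme control.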 In a few lines:
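Unlinked Zika NS2B hydrophilic domain/NS3 protease domain noncovalent complex (25 nM final) in 10 mM Tris-HCl pH 8.0, 0.01% Tween 20, with AMC peptide substrate. Fluorescence (ex 340, em 450 nm) change over 15 min, room temperature; percent inhibition fitted to 4-parameter Hill equation.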
Background: Quantitative high-throughput screening tests each substance at several concentrations.

Assay [2] in a line: Primary qHTS for small molecule stabilizers of the endoplasmic reticulum resident proteome: Secreted ER Calcium Modulated Protein (SERCaMP) assay (AID 1508630). Also: % is scaled to controls: 0 for no effect and ±100 for the full control effect. In a few lines:
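GLuc-SERCaMP-expressing SH-SY5Y cells, pretreated 16 h with compound, are challenged with thapsigargin to empty ER calcium stores; after 4 h, coelenterazine is added directly to the medium and luminescence is imaged.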

Results filed as inconclusive are left out. Values without a mark were called inactive. Activity calls are given as the source filed them. Calls follow the shape of the dose curve; as a rule, active = well fitted curve in the direction sought with a large enough effect; inconclusive = small, poorly fitted or top-dose-only effect, or another doubt; inactive = no such curve, though single readings can be large; an effect the other way counts as inactive or inconclusive.

As to `CCCCCCCCC#CCC#CCC#CCCCC(=O)O`, the activity change, negative = inhibition in assay [1] was 19.3% [at 6.83 µM]; in assay [2], -14.3% [at 3.88 µM].
As for `C[C@@](N)(C(=O)O)[C@@H]1C[C@@H]1C(=O)O`, the Potency entry in assay [1] and in assay [2] was “inactive” each time.
As for `CCCCCCCCCCCCC(O)C(=O)O` (stereo not given), the activity change, negative = inhibition was 10.2% [at 6.83 µM] in assay [1] and 56.7% [at 3.88 µM] in assay [2].
On to `CCCCC/C=C\C/C=C\CCCCCCCC(N)=O`, for which the results for the activity change, negative = inhibition in assay [1] and in assay [2] were 15% [at 6.83 µM] and -21% [at 3.88 µM], respectively.
For `Nc1cc(N2CCCCC2)nc(N)[n+]1OS(=O)(=O)[O-]`, the Potency entry in assay [1] and in assay [2] was “inactive” throughout.
Consider `CCOC(=O)C12CC1/C(=N\O)c1ccccc1O2` (stereo not given), for which the Potency result in assay [1] and in assay [2] was “inactive” each time.
Consider `CCCCCCCCCCCCC/C=C/[C@@H](O)[C@H](CO)NC(=O)CCCCCCC`, for which the results for the activity change, negative = inhibition in assay [1] and in assay [2] were 11.7% [at 6.83 µM] and 18.1% [at 3.88 µM], respectively.
Take `CCCCCCCCCCCCCCCCOCC(CO)OC` (stereo not given): the activity change, negative = inhibition in assay [1] was 21.3% [at 6.83 µM]; in assay [2], -17.7% [at 3.88 µM].
Turning to `CCc1c2c(nc3ccc(OC(=O)N4CCC(N5CCCCC5)CC4)cc13)-c1cc3c(c(=O)n1C2)COC(=O)C3(O)CC` (stereo not given), the Potency in assay [1] is 29.9 µM (active). For the same compound, the Potency result in assay [2] is “inactive”.
For the compound `NCCCC[C@@H](N)C(=O)O`, the Potency entry in assay [1] and in assay [2] was “inactive” throughout.
On to `CCCCCCCCCCC1=C(C)C(=O)C(OC)=C(OC)C1=O`, for which the Potency result in assay [1] and in assay [2] was “inactive” in each case.
On to `O=C1C(Nc2ccccc2)=CC(=O)c2ncccc21`, for which the Potency entry in assay [1] and in assay [2] was “inactive” throughout.
On to `CC(O)(C(=O)Nc1ccc(S(=O)(=O)c2ccccc2)cc1)C(F)(F)F` (stereo not given), for which the Potency entry in assay [1] and in assay [2] was “inactive” each time.
As for `O=C(O)COc1ccc(OCCNC[C@H](O)COc2ccccc2)cc1`, the Potency result in assay [1] and in assay [2] was “inactive” throughout.
Turning to `C[C@@H](O)CNC(C)(C)CC(=O)N[C@@H]1CCc2ccccc2N(Cc2ccc(-c3ccccc3-c3nn[nH]n3)cc2)C1=O`, the Potency result in assay [1] and in assay [2] was “inactive” each time.
For the compound `CCC(=O)NC1CCc2cccc(OC)c2C1` (stereo not given), the Potency entry in assay [1] and in assay [2] was “inactive” in each case.
Regarding `CCCCCCCCCC(=O)OCC(CO)OC(=O)CCCCCCCCC` (stereo not given), the activity change, negative = inhibition in assay [1] is 1.45% [at 6.83 µM]; in assay [2], -13.4% [at 3.88 µM].
`CCCCC/C=C\C/C=C\C/C=C\C=C\[C@@H](O)CCCC(=O)O`: the activity change, negative = inhibition in assay [1] was 0.663% [at 0.59 µM]; in assay [2] it was -9.05% [at 0.478 µM].
Turning to `CCCCCCCCCCCCC/C=C/[C@@H](O)[C@H](CO)NCCCCCCCC`, the results for the activity change, negative = inhibition in assay [1] and in assay [2] were 15.2% [at 6.83 µM] and -10.1% [at 3.88 µM], respectively.
Turning to `Nc1nc2c(ncn2[C@@H]2O[C@H](COP(=O)(O)OP(=O)(O)OP(=O)(O)O)[C@@H](O)C2O)c(=O)[nH]1` (stereo not given in full), the Potency result in assay [1] and in assay [2] was “inactive” throughout.
Take `Cn1cnc2nc(NCCO)nc(NCc3ccccc3)c21`: the Potency entry in assay [1] and in assay [2] was “inactive” throughout.
As to `CCCN(C/C=C/I)C1CCc2cccc(O)c2C1` (stereo not given), the Potency entry in assay [1] and in assay [2] was “inactive” throughout.
For the compound `C=C1Cc2c(Cl)cc3[nH]c4c5c3c2[C@@]2(O)[C@@H]1C[C@@H]2C(C)(C)O[C@H]5[C@@H]1CC[C@@]2(O)[C@@]35O[C@@H]3[C@@H](O)[C@@H](C(=O)O)O[C@H]5CC[C@]2(C)[C@@]41C`, the Potency result in assay [1] and in assay [2] was “inactive” in each case.
In the case of `CC(N)(C(=O)O)c1ccc(P(=O)(O)O)cc1` (stereo not given), the Potency result in assay [1] and in assay [2] was “inactive” throughout.
As for `CC(C)C[C@H](NC(=O)[C@H](Cc1ccccc1)NC(=O)CNC(=O)CNC(=O)[C@@H](N)Cc1ccc(O)cc1)C(=O)N[C@@H](CCCN=C(N)N)C(=O)N[C@@H](CCCN=C(N)N)C(=O)N[C@@H](CCC(N)=O)C(=O)N[C@@H](Cc1ccccc1)C(=O)N[C@@H](CCCCN)C(=O)N[C@H](C(=O)N[C@H](C(=O)N[C@H](C(=O)O)[C@@H](C)O)C(C)C)C(C)C`, the activity change, negative = inhibition in assay [1] was 3.02% [at 6.83 µM]; in assay [2], -2% [at 3.88 µM].
Consider `CCCCC/C=C\C\C=C/C=C/C=C/[C@@H](SCC(NC(C)=O)C(=O)O)[C@@H](O)CCCC(=O)O` (stereo not given in full), for which the figures for the activity change, negative = inhibition in assay [1] and in assay [2] were 13.7% [at 0.59 µM] and -5.72% [at 0.478 µM], respectively.
Take `NC1=NC2C(N=C(Br)N2[C@@H]2O[C@H]3COP(=O)(O)O[C@@H]3[C@@H]2O)C(=O)N1` (stereo not given in full): the Potency result in assay [1] and in assay [2] was “inactive” each time.
Regarding `CC(CCCCC(=O)Nc1ccc(C(F)(F)F)cc1)NCCc1cnc[nH]1` (stereo not given), the Potency entry in assay [1] and in assay [2] was “inactive” in each case.
As for `c1ccc(CN(CCN(Cc2ccccn2)Cc2ccccn2)Cc2ccccn2)nc1`, the Potency entry in assay [1] and in assay [2] was “inactive” each time.
In the case of `C=CCn1c(=O)c2c(nc(-c3ccccc3)n2C)n(C)c1=O`, the Potency entry in assay [1] and in assay [2] was “inactive” each time.
Regarding `COCCCCCCCCCCCC(=O)O`, the activity change, negative = inhibition in assay [1] was 13.2% [at 6.83 µM]; in assay [2] it was -27.3% [at 3.88 µM].
On to `CC1=C(/C=C/C(=C/C=C/C(C)=C/C(=O)O)c2ccc(C)cc2)C(C)(C)CCC1`, for which the Potency entry in assay [1] and in assay [2] was “inactive” throughout.
Consider `CC(=O)OCOC(c1ccc2ccccc2c1)P(=O)(OCOC(C)=O)OCOC(C)=O` (stereo not given), for which the Potency result in assay [1] and in assay [2] was “inactive” each time.
Turning to `COC(=O)[C@@H](N)CSC/C=C(\C)CC/C=C(\C)CCC=C(C)C`, the Potency result in assay [1] and in assay [2] was “inactive” in each case.
As for `O=C(O)/C=C1\CCCc2ccccc2C1O` (stereo not given), the Potency entry in assay [1] and in assay [2] was “inactive” throughout.

The values are drawn from PubChem BioAssay (NCATS).
